Results taken from PubChem BioAssay (NCATS).
Results filed as inconclusive are left out. The source made the active and inactive calls. Unless noted, calls come from the whole dose curve; as a rule, active = well fitted curve in the direction sought with a large enough effect; inconclusive = small, poorly fitted or top-dose-only effect, or another doubt; inactive = no such curve, though single readings can be large; an effect the other way counts as inactive or inconclusive.

Key:
[1] = NS1 protein of Zika virus - qHTS assay to identify small molecule inhibitors in human HEK 293 cells (AID 1347053);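 note: plate controls were infected untreated cells for no effect and uninfected cells for full effect; nearly all actives have a fitted effect of over 55% in size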
Procedure, shortened: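 HEK 293; 20 h pre-culture, 37 C/5% CO2; cpd 1 h pre-infection; ZIKV MR766, MOI = 0.5, 24 h, 37 C; TR-FRET NS1 readout (two anti-NS1 Abs); norm. to no-virus vs infected.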

[2] = biological target: T1, Tyrosine-protein phosphatase non-receptor type substrate 1 (Homo sapiens) + Leukocyte surface antigen CD47 (Homo sapiens) (UniProt P78324+Q08722); test: CD47-SIRPalpha protein protein interaction - LANCE assay qHTS validation (AID 1347057; active = well fitted curve in the direction sought with a large enough effect in the signal ratio, with a control signal flat, not every such curve was filed as active; the % refers to the signal ratio; note: 0% is about no effect)
T1 sequence (P78324 whole entry, looked up): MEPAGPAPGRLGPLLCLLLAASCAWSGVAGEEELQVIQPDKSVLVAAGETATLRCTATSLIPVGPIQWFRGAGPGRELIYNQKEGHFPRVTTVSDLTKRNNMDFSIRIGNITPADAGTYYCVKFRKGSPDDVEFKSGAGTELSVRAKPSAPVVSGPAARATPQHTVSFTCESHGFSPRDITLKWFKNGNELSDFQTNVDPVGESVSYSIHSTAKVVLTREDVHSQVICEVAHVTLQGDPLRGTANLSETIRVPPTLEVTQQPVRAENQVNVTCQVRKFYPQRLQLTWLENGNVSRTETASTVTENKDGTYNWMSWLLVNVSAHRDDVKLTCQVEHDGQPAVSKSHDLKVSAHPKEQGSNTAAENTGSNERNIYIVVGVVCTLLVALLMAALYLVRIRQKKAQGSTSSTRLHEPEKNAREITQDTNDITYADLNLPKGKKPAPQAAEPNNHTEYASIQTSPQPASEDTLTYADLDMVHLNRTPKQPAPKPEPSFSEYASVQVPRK
T1 sequence (Q08722 whole entry, looked up): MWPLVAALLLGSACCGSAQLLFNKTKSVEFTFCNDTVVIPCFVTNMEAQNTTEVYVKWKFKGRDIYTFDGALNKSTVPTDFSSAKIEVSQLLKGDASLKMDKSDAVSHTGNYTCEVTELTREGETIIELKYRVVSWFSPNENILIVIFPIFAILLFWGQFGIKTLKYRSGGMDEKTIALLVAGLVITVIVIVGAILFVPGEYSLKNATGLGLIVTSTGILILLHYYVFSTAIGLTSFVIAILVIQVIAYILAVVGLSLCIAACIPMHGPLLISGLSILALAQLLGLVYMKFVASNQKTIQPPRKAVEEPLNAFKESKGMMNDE
Procedure, shortened: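 First, His-tagged CD47 and Eu-labelled anti-His antibody met the compound for 30 min; next, site-specifically biotinylated SIRPalpha was added for 30 min; finally streptavidin-APC was added before reading the TR-FRET ratio.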

[3] = biological target: T1, Tyrosine-protein phosphatase non-receptor type substrate 1 (Homo sapiens) + Leukocyte surface antigen CD47 (Homo sapiens); test: CD47-SIRPalpha protein protein interaction - HTRF assay qHTS validation (AID 1347058; active = well fitted curve in the direction sought with a large enough effect in the signal ratio, not every such curve was filed as active; the % refers to the signal ratio; note: 0% is about no effect)
Procedure, shortened: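 TR-FRET read (Ch1/Ch2 ratio) of soluble extracellular CD47 and Avi-biotinylated SIRPalpha domains in PBS pH 7.4 with 0.05% IGEPAL; 7-point compound titration. Sequential 30 min room-temperature steps; non-biotinylated SIRPalpha as control inhibitor.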

[4] = biological target: T1, Tyrosine-protein phosphatase non-receptor type substrate 1 (Homo sapiens) + Leukocyte surface antigen CD47 (Homo sapiens); test: CD47-SIRPalpha protein protein interaction - Alpha assay qHTS validation (AID 1347059);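 note: bead proximity luminescence from CD47 binding SIRPalpha after compound preincubation with SIRPalpha; % is set by controls: 0 for no effect and ±100 for the full control effect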
Procedure, shortened: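 Soluble extracellular domains: Avi-tag biotinylated SIRPalpha (25 nM) preincubated 30 min RT with compound, then 6His-CD47 (12.5 nM) 30 min; Ni-NTA acceptor and streptavidin donor beads (10 ug/mL) 30 min, AlphaScreen read. PBS pH 7.4, 0.05% IGEPAL.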

[5] = biological target: Parathyroid hormone/parathyroid hormone-related peptide receptor (Homo sapiens) (UniProt Q03431); test: qHTS for PTHR1 Agonists: Optimization Screen against the NCGC LOPAC library (AID 1347079);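 note: GloSensor cAMP luminescence in HEK-293 GP2 cells expressing human PTHR1 with IBMX; 0% is about no effect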
Chain of Parathyroid hormone/parathyroid hormone-related peptide receptor (Homo sapiens) (Q03431 whole entry, looked up): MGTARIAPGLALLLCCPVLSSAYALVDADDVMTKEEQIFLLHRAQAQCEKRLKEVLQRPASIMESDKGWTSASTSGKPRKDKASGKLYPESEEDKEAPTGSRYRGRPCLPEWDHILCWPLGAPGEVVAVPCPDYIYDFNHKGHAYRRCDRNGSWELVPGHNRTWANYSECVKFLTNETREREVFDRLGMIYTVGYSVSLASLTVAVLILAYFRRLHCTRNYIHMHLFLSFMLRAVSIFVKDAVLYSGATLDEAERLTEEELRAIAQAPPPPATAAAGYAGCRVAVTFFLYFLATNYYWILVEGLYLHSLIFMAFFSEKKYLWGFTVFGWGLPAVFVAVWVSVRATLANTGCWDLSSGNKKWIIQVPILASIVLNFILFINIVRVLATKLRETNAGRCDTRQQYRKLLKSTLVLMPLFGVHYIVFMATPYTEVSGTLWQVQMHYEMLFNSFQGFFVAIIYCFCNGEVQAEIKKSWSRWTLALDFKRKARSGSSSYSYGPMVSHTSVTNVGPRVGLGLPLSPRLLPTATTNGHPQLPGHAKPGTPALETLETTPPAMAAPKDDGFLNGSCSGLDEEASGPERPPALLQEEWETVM
Procedure, shortened: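 Compounds were tested across a qHTS titration. PTHR1-expressing GP2 cells report cAMP rises via GloSensor luminescence after 1 hr compound exposure at 37C with IBMX present.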

[6] = biological target: N-terminal Xaa-Pro-Lys N-methyltransferase 1 (Homo sapiens) (UniProt Q9BV86); test: qHTS Assay for Inhibitors of N-terminal methyltransferase 1 (NTMT1): LOPAC validation of the NTMT1 SAHH-coupled ThioGlo3 Assay (AID 1347143); note: % is set by controls: 0 for no effect and ±100 for the full control effect; nearly all actives have a fitted effect of over 70% in size
Chain of N-terminal Xaa-Pro-Lys N-methyltransferase 1 (Homo sapiens) (Q9BV86 whole entry, looked up): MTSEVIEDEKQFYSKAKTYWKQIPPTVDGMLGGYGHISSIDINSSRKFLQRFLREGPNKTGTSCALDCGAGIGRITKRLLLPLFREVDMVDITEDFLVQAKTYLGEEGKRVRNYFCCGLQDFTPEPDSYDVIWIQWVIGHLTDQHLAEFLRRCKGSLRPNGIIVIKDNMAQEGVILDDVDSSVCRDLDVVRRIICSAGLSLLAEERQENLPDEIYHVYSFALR
Procedure, shortened: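 Fluorescence read-out (excitation 340nm, emission 450nm) of SAH-derived thiol, measured via SAHH coupling and ThioGlo3, taken immediately and after a 30 min room-temperature reaction, then normalized to the background read. Enzyme: NTMT1 at 125nM; cofactor SAM 100uM in the added reagent.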

[7] = biological target: Lysine-specific demethylase 5B (Homo sapiens) (UniProt Q9UGL1); test: Optimization screen for KDM5B Histone Demethylases FDH coupled qHTS against the LOPAC library (AID 1347166); conditions: KDM5B demethylation, FDH-coupled NADH fluorescence (FDH is formaldehyde dehydrogenase); at 57.5 µM (top of the series); note: 0% is about no effect
Chain of Lysine-specific demethylase 5B (Homo sapiens) (Q9UGL1 whole entry, looked up): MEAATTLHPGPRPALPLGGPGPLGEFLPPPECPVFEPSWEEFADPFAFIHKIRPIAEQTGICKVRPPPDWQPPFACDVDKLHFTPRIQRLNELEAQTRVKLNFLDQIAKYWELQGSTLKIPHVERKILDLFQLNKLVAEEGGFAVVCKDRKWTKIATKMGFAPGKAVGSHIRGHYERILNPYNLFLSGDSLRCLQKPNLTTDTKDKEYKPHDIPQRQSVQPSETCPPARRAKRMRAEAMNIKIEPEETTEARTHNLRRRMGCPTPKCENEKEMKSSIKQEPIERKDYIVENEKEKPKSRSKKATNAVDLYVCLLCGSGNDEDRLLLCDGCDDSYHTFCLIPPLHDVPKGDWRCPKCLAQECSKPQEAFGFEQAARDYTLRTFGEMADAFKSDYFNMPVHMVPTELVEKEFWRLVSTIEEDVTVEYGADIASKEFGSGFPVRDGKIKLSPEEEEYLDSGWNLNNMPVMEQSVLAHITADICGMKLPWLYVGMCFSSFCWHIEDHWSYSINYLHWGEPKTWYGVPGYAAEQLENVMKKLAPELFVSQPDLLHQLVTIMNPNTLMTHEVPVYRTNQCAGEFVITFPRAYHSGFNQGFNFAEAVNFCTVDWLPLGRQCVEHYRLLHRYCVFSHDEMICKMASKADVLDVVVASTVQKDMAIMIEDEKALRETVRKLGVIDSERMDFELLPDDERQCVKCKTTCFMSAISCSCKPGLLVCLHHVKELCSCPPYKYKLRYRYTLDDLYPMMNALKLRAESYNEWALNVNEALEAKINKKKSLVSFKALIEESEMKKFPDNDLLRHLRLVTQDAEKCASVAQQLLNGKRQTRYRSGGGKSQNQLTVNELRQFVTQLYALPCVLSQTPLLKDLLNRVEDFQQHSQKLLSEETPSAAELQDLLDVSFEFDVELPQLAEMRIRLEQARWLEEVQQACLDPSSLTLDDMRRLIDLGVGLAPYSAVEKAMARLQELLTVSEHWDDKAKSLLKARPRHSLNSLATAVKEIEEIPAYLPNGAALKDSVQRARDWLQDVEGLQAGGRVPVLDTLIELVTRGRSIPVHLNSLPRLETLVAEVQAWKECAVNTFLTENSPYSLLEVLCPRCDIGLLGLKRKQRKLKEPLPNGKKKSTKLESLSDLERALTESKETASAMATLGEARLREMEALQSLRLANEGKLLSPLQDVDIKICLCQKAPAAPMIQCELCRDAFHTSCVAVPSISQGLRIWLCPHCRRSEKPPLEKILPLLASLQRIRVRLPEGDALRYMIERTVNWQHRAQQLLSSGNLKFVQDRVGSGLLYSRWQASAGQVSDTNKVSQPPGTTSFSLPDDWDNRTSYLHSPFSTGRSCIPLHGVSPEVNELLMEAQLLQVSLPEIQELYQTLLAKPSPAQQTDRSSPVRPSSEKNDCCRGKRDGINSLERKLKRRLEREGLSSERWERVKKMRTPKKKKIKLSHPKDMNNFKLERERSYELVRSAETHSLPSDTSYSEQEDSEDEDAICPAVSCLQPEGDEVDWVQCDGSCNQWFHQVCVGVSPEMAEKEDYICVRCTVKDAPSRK
Procedure, shortened: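 KDM5BDeltaAP (200nM final) preincubated 10 min with compound, then 12.5uM H3K4Me3, 25uM a-ketoglutarate, ascorbate, Fe(II), NAD+ and FDH added; 50mM HEPES pH 7.5, 0.01% Tween-20. NADH fluorescence (340/450 nm) change over 30 min, room temperature.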

[8] = test system: Zika virus NS2B-NS3 protease (unlinked); test: Optimization of GU AMC qHTS for Zika virus inhibitors: Unlinked NS2B-NS3 protease assay (AID 1347151); note: nearly all actives have a fitted effect of over 80% in size; note: potency is the fitted concentration of half-maximal effect
Procedure, shortened: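 Percent inhibition is derived from the 15-min change in AMC fluorescence, normalized against no-inhibitor and no-enzyme controls, then fitted to a 4-parameter Hill curve. Aprotinin was the intraplate control.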

[9] = test system: Zika virus NS2B-NS3 protease; test: Primary screen GU AMC qHTS for Zika virus inhibitors (AID 1347154);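 note: 0% = no-inhibitor control and -100% = no-enzyme control; nearly all actives have a fitted effect of over 70% in size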
Procedure, shortened: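 Unlinked Zika NS2B hydrophilic domain/NS3 protease domain noncovalent complex (25 nM final) in 10 mM Tris-HCl pH 8.0, 0.01% Tween 20, with AMC peptide substrate. Fluorescence (ex 340, em 450 nm) change over 15 min, room temperature; percent inhibition fitted to 4-parameter Hill equation.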

[10] = biological target: Furin (Homo sapiens) (UniProt P09958); test: Furin counterscreen qHTS for Zika virus inhibitors (AID 1347149); note: potency is the fitted concentration of half-maximal effect; nearly all actives have a fitted effect of over 70% in size
Chain of Furin (Homo sapiens) (P09958 whole entry, looked up): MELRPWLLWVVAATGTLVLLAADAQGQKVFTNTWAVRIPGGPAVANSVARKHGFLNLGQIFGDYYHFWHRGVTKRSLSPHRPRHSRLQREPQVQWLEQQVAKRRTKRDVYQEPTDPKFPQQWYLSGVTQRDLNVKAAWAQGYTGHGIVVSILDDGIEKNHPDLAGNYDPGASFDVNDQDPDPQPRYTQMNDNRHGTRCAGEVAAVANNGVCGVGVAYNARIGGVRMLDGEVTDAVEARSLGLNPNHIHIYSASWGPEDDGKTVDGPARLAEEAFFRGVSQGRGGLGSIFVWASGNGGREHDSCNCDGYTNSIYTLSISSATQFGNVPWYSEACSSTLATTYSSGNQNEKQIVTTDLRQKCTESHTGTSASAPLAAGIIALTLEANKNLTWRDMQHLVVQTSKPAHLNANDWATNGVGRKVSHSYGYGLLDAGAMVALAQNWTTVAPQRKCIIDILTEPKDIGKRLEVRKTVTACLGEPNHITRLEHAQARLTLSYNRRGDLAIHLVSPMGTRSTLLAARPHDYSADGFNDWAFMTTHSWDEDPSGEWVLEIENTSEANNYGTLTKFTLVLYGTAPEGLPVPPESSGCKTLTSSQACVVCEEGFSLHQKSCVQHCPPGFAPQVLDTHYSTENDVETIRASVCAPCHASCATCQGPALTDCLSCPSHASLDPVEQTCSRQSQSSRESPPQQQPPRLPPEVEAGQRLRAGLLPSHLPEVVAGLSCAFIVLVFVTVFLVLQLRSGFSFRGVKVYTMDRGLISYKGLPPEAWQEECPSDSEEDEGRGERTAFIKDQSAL
Procedure, shortened: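 Fluorogenic cleavage of BOC-RVRR-AMC (2 microM final, Km ~15 µM) was monitored (ex 340, em 450 nm) at 37C after 15 min RT preincubation of 5 nM furin with compounds in HEPES pH 7.0 buffer with CaCl2 and Triton X-100. Percent inhibition was fitted to a 4-parameter Hill curve.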

[11] = test system: Zika virus NS2B-NS3 protease (linked construct); test: Confirmatory screen NINDS AMC qHTS for Zika virus inhibitors (AID 1347152); note: potency is the fitted concentration of half-maximal effect; nearly all actives have a fitted effect of over 70% in size
Procedure, shortened: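 In this dose-response qHTS, AMC release from 10 microM Bz-Nle-KRR-AMC by 1 nM linked protease is measured over 15 minutes (about 20% conversion) at pH 8.0. Percent inhibition is fitted to a 4-parameter Hill curve.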

[12] = test system: Zika virus NS2B-NS3 protease (unlinked complex); test: Confirmatory screen GU AMC qHTS for Zika virus inhibitors (AID 1347153)
Procedure, shortened: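 Unlinked enzyme 25 nM, Tris pH 8.0/0.01% Tween 20; cpd 15 min RT, dark; + AMC substrate 10 µM (Km 18.3 µM); 340/450 nm read at t0 and 15 min; % inhibition → 4-param fit.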

[13] = ZIKV-mCherry secondary qHTS for Zika virus inhibitors (AID 1347158); note: potency is the fitted concentration of half-maximal effect
Procedure, shortened: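 Vero cells, 5,000/well, plated overnight at 37 °C, then compound added and infected with recombinant ZIKV-mCherry at MOI 1 for 48-72 h. PFA-fixed, Hoechst nuclear stain, high-content imaging; cells with mCherry intensity above 450 RFU scored infected, reported as percent infection.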

[14] = Confirmatory screen NINDS Rhodamine qHTS for Zika virus inhibitors (AID 1347161); note: potency is the fitted concentration of half-maximal effect; nearly all actives have a fitted effect of over 60% in size
Procedure, shortened: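 In 10 mM Tris-HCl pH 8.0 containing 0.01% Tween 20, linked NS2B-NS3 protease (25 nM final) is exposed to test compounds for 15 min. Cleavage of 1.5 microM Rhodamine110 substrate is tracked by fluorescence over 15 min.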

[15] = test system: Zika virus NS2B-NS3 protease (linked); test: 384 well plate NINDS AMC confirmatory qHTS for Zika virus inhibitors (AID 1347163);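 note: linked protease at 5 30 or 60 nM final depending on run; fluorescence of AMC released from Ac-VKTGKR-AMC peptide cleaved by the protease; top concentration of the series differs between compounds; 0% = no-inhibitor control and -100% = no-enzyme control; nearly all actives have a fitted effect of over 50% in size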
Procedure, shortened: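 Linked protease 5/30/60 nM final; cpds up to 1 mM final, ~15 min preinc. Substrate Ac-VKTGKR-AMC 30 microM final. RT, dark, 25 min; FI ex 355/em 460; normalized to no-enzyme/no-inhibitor ctrls.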

[16] = test system: Zika virus NS2B-NS3 protease (linked construct); test: 384 well plate NINDS Rhodamine confirmatory qHTS for Zika virus inhibitors (AID 1347164);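 note: top concentration of the series differs between compounds; plate controls were no-inhibitor control for no effect and no-enzyme control for full effect; nearly all actives have a fitted effect of over 65% in size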
Procedure, shortened: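 Compounds are incubated about 15 minutes with linked protease (5, 30 or 60 nM final). Rhodamine 110-tagged Ac-LKRR substrate (10 microM final) is added and fluorescence measured after 25 minutes.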

[17] = Vero cells viability qHTS for Zika virus inhibitors (AID 1347167); note: % is set by controls: 0 for no effect and ±100 for the full control effect
Procedure, shortened: (§1)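 Counter-screen for cytotoxicity of hits from NS2B-NS3 protease qHTS. Overnight-attached cells (2.5 x 10^5 cells/mL, DMEM/4% FBS) were dosed in titration, incubated 24 to 48 hours, then assayed by CellTiter Glo.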

[18] = HepG2 cells viability qHTS for Zika virus inhibitors (AID 1347168); note: % is set by controls: 0 for no effect and ±100 for the full control effect
Procedure, shortened: as §1

COc1ccc(CCn2nnnc2C2(c3ccc(C)cc3)CC2)cc1
inactive: Potency [1] | Potency [2] | outcome [3] | Potency [4] | Potency [5] | Potency [6] | activity, negative = inhibition [7] -4.62%

CCCOC(=O)c1c(-c2ccccc2)nc(CC)c(C(=O)SCC)c1CCC
inactive: Potency [1] | Potency [2] | outcome [3] | Potency [4] | Potency [5] | Potency [6] | activity, negative = inhibition [7] -14.4%

O=c1ccc2c(OCCCCc3ccccc3)c3ccoc3cc2o1
inactive: Potency [1] | Potency [2] | outcome [3] | Potency [4] | Potency [5]
active: Potency [8] 26.7 µM

CSC(N)=NCCC[C@H](N)C(=O)O
inactive: Potency [1] | Potency [2] | outcome [3] | Potency [4] | Potency [5] | Potency [6] | activity, negative = inhibition [7] -3.11%

O=C1C2C=CC=CC2=NC(=S)N1CCN1CCC(=C(c2ccc(F)cc2)c2ccc(F)cc2)CC1 (stereo not drawn)
inactive: Potency [1] | Potency [2] | outcome [3] | Potency [4] | Potency [5] | Potency [6] | activity, negative = inhibition [7] -6.14%

COc1ccc(C(=O)NCc2cccnc2)cc1C(=O)NCc1cccnc1
inactive: Potency [1] | Potency [2] | outcome [3] | Potency [4] | Potency [5] | Potency [6] | activity, negative = inhibition [7] -3.95%

Cc1nc(N=Nc2ccc(C(=O)O)cc2)c(COP(=O)(O)O)c(C=O)c1O
inactive: Potency [1] | Potency [2] | outcome [3] | Potency [4] | Potency [5] | Potency [6] | activity, negative = inhibition [7] -12.4%

CCCCCC[C@@H]([C@@H](C)O)n1cnc2c(N)ncnc21
inactive: Potency [1] | Potency [2] | outcome [3] | Potency [4] | Potency [5] | Potency [8] | Potency [9] | activity, negative = inhibition [7] -6.57%

CCN(CC)CCOC(=O)c1cc(Cl)c(N)cc1OC
inactive: Potency [1] | Potency [2] | outcome [3] | Potency [4] | Potency [5] | Potency [8] | Potency [9] | activity, negative = inhibition [7] -9.27%

O=C(O)C1=CCCNC1
inactive: Potency [1] | Potency [2] | outcome [3] | Potency [4] | Potency [5] | Potency [8] | Potency [9] | activity, negative = inhibition [7] -1.96%

C/C(=C\c1ccc(C(=O)O)cc1)c1ccc2c(c1)C(C)(C)CCC2(C)C
active: Potency [10] 21.5 µM | Potency [8] 10.6 µM | Potency [11] 24.1 µM | Potency [12] 24.1 µM | Potency [13] 7.94 µM | Potency [14] 1.56 µM
inactive: Potency [1] | Potency [2] | outcome [3] | Potency [4] | Potency [5] | Potency [9] | Potency [15] | Potency [16] | Potency [17] | outcome [18]
